{
  "source": "ChEMBL document CHEMBL4513146",
  "about": "“CO-ADD screening of Karazin Kharkiv National University (Ukraine) compounds”",
  "note": "Entries with a potency or affinity are not part of this list.",
  "data": [
    {"tested_on": "Staphylococcus aureus", "conditions": "Concentration 32 ug.mL-1;; ASSAY_TEST Inhibition of Bacterial Growth; detection method Absorption (OD600); MEDIA CAMHB; plate type 384well; NBS; CORNING #3640; time 18 hr", "units": {"Inhibition": "%"}, "values": [
      {"smiles": "CC(C)(C)S(=O)(=O)c1ccc2nn(CC(=O)Nc3ccc4c(c3)OCO4)c(=O)n2n1", "Inhibition": 14.6},
      {"smiles": "Cc1cc(C)c(C(=O)CSc2nnc3c(=O)n(-c4ccc(F)cc4)ccn23)cc1C", "Inhibition": 6.25},
      {"smiles": "COc1cc(NC(=O)Cn2nc3ccc(C(=O)NCc4ccccc4)cn3c2=O)cc(OC)c1OC", "Inhibition": -6.97},
      {"smiles": "O=c1n(Cc2ccc3c(c2)OCO3)nc2c(S(=O)(=O)N3CCCCC3)cccn12", "Inhibition": 10.75},
      {"smiles": "Cc1ccc(NC(=O)Cn2nc3ccc(SCc4ccc(Cl)cc4)nn3c2=O)c(C)c1", "Inhibition": -11.8},
      {"smiles": "COC(=O)c1ccccc1NC(=O)Cn1nc2c(SC3CCCCC3)nccn2c1=O", "Inhibition": -10.07},
      {"smiles": "CCCCc1ccc(NC(=O)Cn2nc3c(SC4CCCCC4)nccn3c2=O)cc1", "Inhibition": -1.79},
      {"smiles": "Cc1ccc(NC(=O)Cn2nc3c(Sc4ccccc4)nccn3c2=O)c(C)c1", "Inhibition": 5.22},
      {"smiles": "CCc1nnc2c(S(=O)(=O)N(Cc3cccc(F)c3)c3ccc(F)cc3)cccn12", "Inhibition": -7.77},
      {"smiles": "CCCCN(C)c1ccc2nnc(CCc3nc(-c4cccc(Br)c4)no3)n2n1", "Inhibition": 7.62},
      {"smiles": "Cc1ccccc1CN(c1ccc(Cl)cc1)S(=O)(=O)c1cccn2c(C)nnc12", "Inhibition": 11.54},
      {"smiles": "Cc1ccc(NC(=O)Cn2nc3ccc(SC(C)C)nn3c2=O)c(Cl)c1", "Inhibition": -9.9},
      {"smiles": "CC(C)CCn1c(=O)c2ccccc2n2c(=O)n(CC#N)nc12", "Inhibition": 16.96},
      {"smiles": "COc1ccc(-c2cc3c4nn(CC(=O)Nc5cccc(OC)c5)c(=O)n4ccn3n2)cc1", "Inhibition": -3.02},
      {"smiles": "COc1ccc(-c2cc3c4nnc(CCC(=O)NCc5cccs5)n4ccn3n2)cc1", "Inhibition": 11.44},
      {"smiles": "COc1ccc(OC)c(NC(=O)Cn2nc3c(Sc4ccccc4)nc4ccccc4n3c2=O)c1", "Inhibition": 6.17},
      {"smiles": "Cc1nnc2ccc(S(=O)(=O)N(Cc3ccccc3F)c3cccc(F)c3)cn12", "Inhibition": 9.15},
      {"smiles": "CCc1ccccc1Sc1nccn2c(=O)n(CC(=O)N3CCN(c4ccc(F)cc4)CC3)nc12", "Inhibition": 2.23},
      {"smiles": "COc1ccccc1-n1ccn2c(SCC(=O)Nc3ccc(C)c(F)c3)nnc2c1=O", "Inhibition": 12},
      {"smiles": "O=C(NCc1ccccc1)c1ccc2nn(CC(=O)N3CCN(c4ccc(F)cc4)CC3)c(=O)n2c1", "Inhibition": 4.28},
      {"smiles": "Cc1nnc2c(S(=O)(=O)N(Cc3ccccc3)c3ccc(C(C)C)cc3)cccn12", "Inhibition": 6.07},
      {"smiles": "Cc1ccc(Cn2c(=O)c3ccccc3n3c(=O)n(CC#N)nc23)cc1", "Inhibition": 3.14},
      {"smiles": "Cc1ccc(Cl)cc1NC(=O)CSc1nnc2n(CC3CCCO3)c(=O)c3sccc3n12", "note": "(stereo not given)", "Inhibition": 8.22},
      {"smiles": "Cc1cccc(N(Cc2cccc(Cl)c2)S(=O)(=O)c2cccn3c(C)nnc23)c1", "Inhibition": 2.81},
      {"smiles": "CCOc1ccc(N(Cc2cccc(F)c2)S(=O)(=O)c2ccc3nncn3c2)cc1", "Inhibition": 8.4},
      {"smiles": "CCc1nnc2c(SCC(=O)Nc3ccc(C(=O)OC)cc3)nc3ccccc3n12", "Inhibition": 1.34},
      {"smiles": "CC(C)Cn1c(=O)c2sccc2n2c(=O)n(CC(=O)NC(C)(C)C)nc12", "Inhibition": -11.52},
      {"smiles": "CCc1ccc(N(Cc2cccc(OC)c2)S(=O)(=O)c2cccn3cnnc23)cc1", "Inhibition": 17.37},
      {"smiles": "O=S(=O)(c1ccc2nncn2c1)N(Cc1ccc(Cl)cc1)c1ccc2c(c1)OCO2", "Inhibition": 11.62},
      {"smiles": "Cc1nnc2ccc(S(=O)(=O)N(Cc3ccccc3Cl)c3ccc(F)cc3)cn12", "Inhibition": -4.74},
      {"smiles": "CC(C)(C)NC(=O)Cn1nc2n(Cc3cccs3)c(=O)c3sccc3n2c1=O", "Inhibition": -26.19},
      {"smiles": "Cc1ccc(Oc2nccn3c(=O)n(CC(=O)Nc4ccc(Br)cc4F)nc23)cc1", "Inhibition": 5.87},
      {"smiles": "O=c1c2sccc2n2c(=S)[nH]nc2n1CC1CCCO1", "note": "(stereo not given)", "Inhibition": 3.07},
      {"smiles": "CCOC(=O)c1ccc(NC(=O)Cn2nc3c4cc(-c5ccc(C)c(C)c5)nn4ccn3c2=O)cc1", "Inhibition": 3.76},
      {"smiles": "COc1cccc(-n2ccn3c(SCC(=O)Nc4ccccc4F)nnc3c2=O)c1", "Inhibition": 8.86},
      {"smiles": "Cc1ccccc1Oc1nccn2c(=O)n(CC(=O)Nc3ccc(F)cc3F)nc12", "Inhibition": 15.72},
      {"smiles": "COc1ccc(NC(=O)c2ccc3nn(CC(=O)Nc4cccc(OC)c4)c(=O)n3c2)cc1", "Inhibition": 15.63},
      {"smiles": "O=c1c2sccc2n2c(=O)n(Cc3cccc(C(F)(F)F)c3)nc2n1Cc1cccs1", "Inhibition": 22.09},
      {"smiles": "Cn1c(=O)c2sccc2n2c(=O)n(Cc3ccc(Cl)cc3)nc12", "Inhibition": 3.13},
      {"smiles": "Cc1ccc(-c2cc3c4nn(CC(=O)Nc5cccc(Br)c5)c(=O)n4ccn3n2)cc1", "Inhibition": 8.15}
    ]},
    {"tested_on": "Escherichia coli", "conditions": "Concentration 32 ug.mL-1;; ASSAY_TEST Inhibition of Bacterial Growth; detection method Absorption (OD600); MEDIA CAMHB; plate type 384well; NBS; CORNING #3640; time 18 hr", "units": {"Inhibition": "%"}, "values": [
      {"smiles": "CC(C)(C)S(=O)(=O)c1ccc2nn(CC(=O)Nc3ccc4c(c3)OCO4)c(=O)n2n1", "Inhibition": 0.97},
      {"smiles": "Cc1cc(C)c(C(=O)CSc2nnc3c(=O)n(-c4ccc(F)cc4)ccn23)cc1C", "Inhibition": -5.27},
      {"smiles": "COc1cc(NC(=O)Cn2nc3ccc(C(=O)NCc4ccccc4)cn3c2=O)cc(OC)c1OC", "Inhibition": -8.69},
      {"smiles": "O=c1n(Cc2ccc3c(c2)OCO3)nc2c(S(=O)(=O)N3CCCCC3)cccn12", "Inhibition": 1.46},
      {"smiles": "Cc1ccc(NC(=O)Cn2nc3ccc(SCc4ccc(Cl)cc4)nn3c2=O)c(C)c1", "Inhibition": -8.79},
      {"smiles": "COC(=O)c1ccccc1NC(=O)Cn1nc2c(SC3CCCCC3)nccn2c1=O", "Inhibition": -11.96},
      {"smiles": "CCCCc1ccc(NC(=O)Cn2nc3c(SC4CCCCC4)nccn3c2=O)cc1", "Inhibition": -6.08},
      {"smiles": "Cc1ccc(NC(=O)Cn2nc3c(Sc4ccccc4)nccn3c2=O)c(C)c1", "Inhibition": -4.74},
      {"smiles": "CCc1nnc2c(S(=O)(=O)N(Cc3cccc(F)c3)c3ccc(F)cc3)cccn12", "Inhibition": -5},
      {"smiles": "CCCCN(C)c1ccc2nnc(CCc3nc(-c4cccc(Br)c4)no3)n2n1", "Inhibition": -1.77},
      {"smiles": "Cc1ccccc1CN(c1ccc(Cl)cc1)S(=O)(=O)c1cccn2c(C)nnc12", "Inhibition": 1.89},
      {"smiles": "Cc1ccc(NC(=O)Cn2nc3ccc(SC(C)C)nn3c2=O)c(Cl)c1", "Inhibition": 1.89},
      {"smiles": "CC(C)CCn1c(=O)c2ccccc2n2c(=O)n(CC#N)nc12", "Inhibition": 1.73},
      {"smiles": "COc1ccc(-c2cc3c4nn(CC(=O)Nc5cccc(OC)c5)c(=O)n4ccn3n2)cc1", "Inhibition": -0.95},
      {"smiles": "COc1ccc(-c2cc3c4nnc(CCC(=O)NCc5cccs5)n4ccn3n2)cc1", "Inhibition": 4.51},
      {"smiles": "COc1ccc(OC)c(NC(=O)Cn2nc3c(Sc4ccccc4)nc4ccccc4n3c2=O)c1", "Inhibition": -0.83},
      {"smiles": "Cc1nnc2ccc(S(=O)(=O)N(Cc3ccccc3F)c3cccc(F)c3)cn12", "Inhibition": -8.44},
      {"smiles": "CCc1ccccc1Sc1nccn2c(=O)n(CC(=O)N3CCN(c4ccc(F)cc4)CC3)nc12", "Inhibition": -2.15},
      {"smiles": "COc1ccccc1-n1ccn2c(SCC(=O)Nc3ccc(C)c(F)c3)nnc2c1=O", "Inhibition": -1.35},
      {"smiles": "O=C(NCc1ccccc1)c1ccc2nn(CC(=O)N3CCN(c4ccc(F)cc4)CC3)c(=O)n2c1", "Inhibition": -2.47},
      {"smiles": "Cc1nnc2c(S(=O)(=O)N(Cc3ccccc3)c3ccc(C(C)C)cc3)cccn12", "Inhibition": -2.4},
      {"smiles": "Cc1ccc(Cn2c(=O)c3ccccc3n3c(=O)n(CC#N)nc23)cc1", "Inhibition": -7.28},
      {"smiles": "Cc1ccc(Cl)cc1NC(=O)CSc1nnc2n(CC3CCCO3)c(=O)c3sccc3n12", "note": "(stereo not given)", "Inhibition": -0.5},
      {"smiles": "Cc1cccc(N(Cc2cccc(Cl)c2)S(=O)(=O)c2cccn3c(C)nnc23)c1", "Inhibition": -5.89},
      {"smiles": "CCOc1ccc(N(Cc2cccc(F)c2)S(=O)(=O)c2ccc3nncn3c2)cc1", "Inhibition": -7.52},
      {"smiles": "CCc1nnc2c(SCC(=O)Nc3ccc(C(=O)OC)cc3)nc3ccccc3n12", "Inhibition": -1.9},
      {"smiles": "CC(C)Cn1c(=O)c2sccc2n2c(=O)n(CC(=O)NC(C)(C)C)nc12", "Inhibition": -13.32},
      {"smiles": "CCc1ccc(N(Cc2cccc(OC)c2)S(=O)(=O)c2cccn3cnnc23)cc1", "Inhibition": 2.31},
      {"smiles": "O=S(=O)(c1ccc2nncn2c1)N(Cc1ccc(Cl)cc1)c1ccc2c(c1)OCO2", "Inhibition": -6.36},
      {"smiles": "Cc1nnc2ccc(S(=O)(=O)N(Cc3ccccc3Cl)c3ccc(F)cc3)cn12", "Inhibition": -4.95},
      {"smiles": "CC(C)(C)NC(=O)Cn1nc2n(Cc3cccs3)c(=O)c3sccc3n2c1=O", "Inhibition": -5.05},
      {"smiles": "Cc1ccc(Oc2nccn3c(=O)n(CC(=O)Nc4ccc(Br)cc4F)nc23)cc1", "Inhibition": -0.38},
      {"smiles": "O=c1c2sccc2n2c(=S)[nH]nc2n1CC1CCCO1", "note": "(stereo not given)", "Inhibition": -0.32},
      {"smiles": "CCOC(=O)c1ccc(NC(=O)Cn2nc3c4cc(-c5ccc(C)c(C)c5)nn4ccn3c2=O)cc1", "Inhibition": -8.53},
      {"smiles": "COc1cccc(-n2ccn3c(SCC(=O)Nc4ccccc4F)nnc3c2=O)c1", "Inhibition": -8.93},
      {"smiles": "Cc1ccccc1Oc1nccn2c(=O)n(CC(=O)Nc3ccc(F)cc3F)nc12", "Inhibition": 1.95},
      {"smiles": "COc1ccc(NC(=O)c2ccc3nn(CC(=O)Nc4cccc(OC)c4)c(=O)n3c2)cc1", "Inhibition": 0.97},
      {"smiles": "O=c1c2sccc2n2c(=O)n(Cc3cccc(C(F)(F)F)c3)nc2n1Cc1cccs1", "Inhibition": 2.86},
      {"smiles": "Cn1c(=O)c2sccc2n2c(=O)n(Cc3ccc(Cl)cc3)nc12", "Inhibition": -4.41},
      {"smiles": "Cc1ccc(-c2cc3c4nn(CC(=O)Nc5cccc(Br)c5)c(=O)n4ccn3n2)cc1", "Inhibition": 0.32}
    ]}
  ]
}
